Experimental data: PubChem BioAssay (Tox21)
Records with an inconclusive call do not appear. A call without a number means that no potency is given here. Activity calls are given as the source filed them. The call rests on the fitted dose curve; in most records, active means well fitted activation curve with a large enough effect in the repeat runs; inconclusive means weak or mixed curves; inactive means no such curve, though single readings can be large or run the other way.

test: qHTS assay for small molecules that induce genotoxicity in human embryonic kidney cells expressing luciferase-tagged ATAD5 (AID 651632); details: HEK293T ATAD5-luciferase induction, 16 h; series mostly up to 83.3 µM; further: nearly all actives have a fitted effect of over 15% in size
Description: U.S. Tox21 Program National Center for Advancing Translational Sciences [NCATS] NIH Chemical Genomics Center [NCGC] U.S. Environmental Protection Agency [EPA] National Institutes of Environmental Health Sciences [NIEHS] National Toxicology Program [NTP] U.S. Food and Drug Administration [FDA] Tox21 Assay Overview: As cancer cells divide rapidly and during every cell division they need to duplicate their genome by DNA replication. The failure to do so results in the cancer cell death. Based on this concept, many chemotherapeutic agents were developed but have limitations such as low efficacy and severe side effects etc. A new cell based assay was developed to find the compounds that effectively block DNA replication either by directly damaging DNA or by inhibiting other cellular mechanisms. Enhanced Level of Genome Instability Gene 1 (ELG1; human ATAD5) protein levels increase in response to various types of DNA damage. Using a luciferase reporter-gene tagged with ATAD5, a cell-based assay [developed by Kyungjae Myung, NHGRI, NIH] was used to measure the induction of ATAD5 in human embryonic kidney cells (HEK293T). So, increase in luciferase activity can be used to identify the compounds that cause genetic stress.
Tox21 Assay Protocol Summary: For genotoxicity screening, 2,000 cells in 5 uL/well were dispensed into white, solid-bottom 1536-well plates using a Multidrop Combi (Thermo Scientific) dispenser. Following transfer of 23 nL compound or DMSO vehicle by a pin tool, the plates were incubated 16 hr at 37C and 5% CO2. 5 ul Amplite (AAT Bioquest, Inc.) was then added to each plate and following 30 min incubation at room temperature, luciferase activity was quantified on a ViewLux CCD-based plate reader.

Row | Structure (SMILES) | Potency
1 | CN(C)c1ccc(C=O)cc1 | inactive
2 | Cc1cc(NC(=O)C2=C(O)c3ccccc3S(=O)(=O)N2C)no1 | inactive
3 | BrCCCCCBr | inactive
4 | CC(=O)c1ccc2c(c1)Cc1ccccc1-2 | inactive
5 | C[C@H](N)[C@H](O)c1cccc(O)c1 | inactive
6 | CCOc1cc(NC(C)=O)ccc1C(=O)OC | inactive
7 | COP(=O)(OC)OC(c1ccc(Cl)cc1)P(=O)(OC)OC (stereo not given) | inactive
8 | COc1cc(C(=S)N2CCOCC2)cc(OC)c1OC | inactive
9 | CCOCCOCCOCC | inactive
10 | c1ccc2nccnc2c1 | inactive
11 | CC(C)CC(=O)O | inactive
12 | C=Cc1ccccn1 | inactive
13 | CCCC(=O)C(C)=O | inactive
14 | BrCc1cccc(Oc2ccccc2)c1 | inactive
15 | O=C1c2cccc3c2[C@H](CCC3)CN1[C@@H]1CN2CCC1CC2 | inactive
16 | C=C(C)C(=O)OCCOP(=O)(O)OCCOC(=O)C(=C)C | inactive
17 | NCCS | inactive
18 | FC(F)(F)c1ccccc1-n1ccnc1 | inactive
19 | C=C1CC/C=C(\C)CC[C@@H]2[C@@H]1CC2(C)C | inactive
20 | CC(=O)c1sc(C)nc1C | inactive

Row | Structure (SMILES) | Potency
21 | COC(=O)CCc1ccc(OCC(O)CNC(C)C)cc1 (stereo not given) | inactive
22 | Cc1ccc(S(=O)(=O)O)c(C)c1 | inactive
23 | CCc1ccc(C=O)cc1 | inactive
24 | NS(=O)(=O)c1ccc(NC(=O)CCC(=O)O)cc1 | inactive
25 | C=C(C)C(=O)OCc1ccccc1 | inactive
26 | O=C(O)c1ccc(Cl)cc1Cl | inactive
27 | C=C(C)C1CCC(C)(O)CC1 (stereo not given) | inactive
28 | O=C(CS(=O)Cc1ccco1)NC/C=C\COc1cc(CN2CCCCC2)ccn1 (stereo not given) | inactive
29 | O=C(Nc1ccc(Cl)c(Cl)c1)C1CC1 | inactive
30 | Nc1ncnc(Nc2ccccc2)n1 | inactive
31 | CCC(CC)CO | inactive
32 | N[C@@H](COP(=O)(O)O)C(=O)O | inactive
33 | CC(=O)N[C@@H](CCC(=O)O)C(=O)O | inactive
34 | CC(C)=O | inactive
35 | O=C(OCC1(COC(=O)c2cccnc2)CCCC(COC(=O)c2cccnc2)(COC(=O)c2cccnc2)C1O)c1cccnc1 | inactive
36 | CC1(CO)CN(c2ccccc2)NC1=O (stereo not given) | inactive
37 | COc1ccc(OC)c(Cl)c1 | inactive
38 | C[C@H](CCC(=O)O)[C@H]1CC[C@H]2[C@@H]3C(=O)C[C@@H]4CC(=O)CC[C@]4(C)[C@H]3CC(=O)[C@]12C | inactive
39 | CC(COC(C)(C)C)OCCCO (stereo not given) | inactive
40 | Cc1cccc2nccnc12 | inactive
